Inconclusive results are not listed. The source made the active and inactive calls. Unless noted, calls come from the whole dose curve; as a rule, active = well fitted curve in the direction sought with a large enough effect in the repeat runs; inconclusive = weak or mixed curves; inactive = no such curve, though single readings can be large; an effect the other way counts as inactive or inconclusive.
Key:
[1] = molecular target: Thyrotropin receptor (Homo sapiens) (UniProt P16473); assay: qHTS assay to identify small molecule antagonists of the thyroid stimulating hormone receptor (TSHR) signaling pathway (AID 1259385; calls by dose curve; note: nearly all actives have a fitted effect of over 20% in size)
Sequence of Thyrotropin receptor (Homo sapiens) (P16473 whole entry, looked up): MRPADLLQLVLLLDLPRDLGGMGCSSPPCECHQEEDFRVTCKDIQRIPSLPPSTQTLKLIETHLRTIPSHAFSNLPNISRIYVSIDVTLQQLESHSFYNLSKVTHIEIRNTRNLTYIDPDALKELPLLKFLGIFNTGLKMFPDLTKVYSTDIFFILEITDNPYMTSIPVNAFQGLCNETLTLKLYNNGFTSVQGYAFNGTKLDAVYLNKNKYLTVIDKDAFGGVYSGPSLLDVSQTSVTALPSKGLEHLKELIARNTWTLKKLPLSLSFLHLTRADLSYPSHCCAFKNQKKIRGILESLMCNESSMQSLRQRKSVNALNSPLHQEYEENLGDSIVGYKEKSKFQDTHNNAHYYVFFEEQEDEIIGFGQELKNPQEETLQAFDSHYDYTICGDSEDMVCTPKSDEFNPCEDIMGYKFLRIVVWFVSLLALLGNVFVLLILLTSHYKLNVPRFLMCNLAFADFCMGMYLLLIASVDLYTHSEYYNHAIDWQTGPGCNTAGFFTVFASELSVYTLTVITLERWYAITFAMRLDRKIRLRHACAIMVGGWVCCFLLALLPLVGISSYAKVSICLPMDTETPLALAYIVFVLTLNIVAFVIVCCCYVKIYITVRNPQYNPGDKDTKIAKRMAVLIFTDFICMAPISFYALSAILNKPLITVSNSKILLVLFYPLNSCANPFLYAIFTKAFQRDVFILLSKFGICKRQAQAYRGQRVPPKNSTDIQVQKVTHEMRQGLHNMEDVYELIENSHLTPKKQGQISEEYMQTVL
How it was run: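 TSHR-HEK293 cells were plated and held 18 h at 37C/5% CO2, then given compound plus Ro20-1724 and stimulated with TSH at 1.5 ng/mL final. After 30 min at room temperature, cAMP was detected with cAMP-d2/anti-cAMP-cryptate (1 h) by fluorescence.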

[2] = qHTS assay to identify small molecule agonists of the estrogen receptor alpha (ER-alpha) signaling pathway in the presence of an antagonist - cell viability counter screen (AID 1259386);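 note: series mostly up to about 92 µM; cells exposed to compounds for 22 h at 37 °C before the viability read; nearly all actives have a fitted effect of over 30% in size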
How it was run: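 Cell viability in VM7Luc4E2 cells (endogenous full-length ER-alpha) measured by CellTiter-Fluor fluorescence in the same wells as the luciferase screen. Cells pre-cultured 5 days in charcoal-stripped serum, then treated 22 h with compounds at 15 concentrations plus 10.0nM ICI-182,780.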

[3] = molecular target: Progesterone receptor (Homo sapiens) (UniProt P06401); assay: qHTS assay to identify small molecule agonists of the progesterone receptor (PR) signaling pathway (AID 1346784; calls by dose curve; note: nearly all actives have a fitted effect of over 30% in size)
Sequence of Progesterone receptor (Homo sapiens) (P06401 whole entry, looked up): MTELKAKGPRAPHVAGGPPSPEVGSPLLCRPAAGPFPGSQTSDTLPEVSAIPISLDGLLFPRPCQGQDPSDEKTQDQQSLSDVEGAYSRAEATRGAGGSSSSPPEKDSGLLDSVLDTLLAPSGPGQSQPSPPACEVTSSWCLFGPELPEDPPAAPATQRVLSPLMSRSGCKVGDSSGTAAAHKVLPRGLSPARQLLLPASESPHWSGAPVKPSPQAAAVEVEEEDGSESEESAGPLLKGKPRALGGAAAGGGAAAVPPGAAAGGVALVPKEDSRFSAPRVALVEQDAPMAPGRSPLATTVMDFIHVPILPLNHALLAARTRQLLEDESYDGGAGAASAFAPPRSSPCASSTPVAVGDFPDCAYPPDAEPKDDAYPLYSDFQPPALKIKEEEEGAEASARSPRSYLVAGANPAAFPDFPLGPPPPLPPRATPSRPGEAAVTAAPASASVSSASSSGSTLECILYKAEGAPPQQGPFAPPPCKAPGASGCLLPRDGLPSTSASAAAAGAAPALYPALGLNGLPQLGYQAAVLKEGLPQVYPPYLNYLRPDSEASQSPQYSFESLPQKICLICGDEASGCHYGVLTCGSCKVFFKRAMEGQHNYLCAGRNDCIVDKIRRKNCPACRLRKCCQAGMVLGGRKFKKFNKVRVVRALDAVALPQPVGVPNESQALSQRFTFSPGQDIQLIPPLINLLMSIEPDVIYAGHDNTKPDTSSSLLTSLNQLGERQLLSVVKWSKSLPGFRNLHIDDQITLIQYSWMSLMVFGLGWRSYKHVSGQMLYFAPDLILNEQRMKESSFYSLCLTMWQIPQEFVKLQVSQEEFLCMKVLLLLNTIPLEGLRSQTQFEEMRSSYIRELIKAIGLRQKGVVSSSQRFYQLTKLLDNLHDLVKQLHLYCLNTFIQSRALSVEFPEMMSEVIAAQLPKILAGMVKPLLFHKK
How it was run: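 Agonist qHTS: compounds pinned onto 3,000 PR-UAS-bla HEK 293T cells per well in charcoal-stripped serum medium, 16hr at 37C, then beta-lactamase activity measured by LiveBLAzer FRET fluorescence after 2 hours at room temperature.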

[4] = molecular target: Progesterone receptor (Homo sapiens) (UniProt P06401); assay: qHTS assay to identify small molecule antagonists of the progesterone receptor (PR) signaling pathway (AID 1346795; active = well fitted inhibition curve with a large enough effect in the signal ratio in the repeat runs, not every such curve was filed as active; the % refers to the signal ratio)
How it was run: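 Antagonist mode with agonist R5020 at 1 nM final and 16 hr incubation at 37C. Reporter was beta-lactamase driven by UAS in HEK293T (PR-UAS-bla), 2% charcoal-stripped serum; signal from LiveBLAzer FRET substrate, 2 hr at room temperature.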

[5] = qHTS assay to identify small molecule antagonists of the progesterone receptor (PR) signaling pathway - cell viability counter screen (AID 1346798); note: series mostly up to about 92 µM; nearly all actives have a fitted effect of over 50% in size
How it was run: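 Cytotoxicity read as CellTiter-Glo luminescence (30 min, room temperature) in the same wells as the beta-lactamase readout. HEK293T PR-UAS-bla cells in charcoal-stripped 2% FBS received compound and R5020, then 16 h at 37C, 5% CO2.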

[6] = qHTS assay to identify small molecule antagonists of the TGF-beta/Smad signaling pathway - cell viability counter screen (AID 1346824); note: nearly all actives have a fitted effect of over 50% in size
How it was run: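 SBE-bla HEK 293T cells were plated overnight at 37 C, then given compounds in DMSO plus TGF-beta1 (added as 0.25 ng/mL solution) for 5 hr. After the bla read, CellTiter-Glo was added to the same wells and luminescence read after 30 min at room temperature.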

[7] = qHTS assay to identify small molecule agonists of the TGF-beta/Smad signaling pathway - cell viability counter screen (AID 1346829); note: top concentration of the series differs between compounds; nearly all actives have a fitted effect of over 45% in size
How it was run: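 Same-well cytotoxicity: CellTiter-Glo added after the 2 hr room-temperature beta-lactamase substrate step, luminescence measured 30 min later; cells had 5 hr of compound at 37 C.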

[8] = qHTS assay to identify small molecule agonists of the TGF-beta/Smad signaling pathway (AID 1346859; active = well fitted activation curve with a large enough effect in the signal ratio in the repeat runs, not every such curve was filed as active; the % refers to the signal ratio; note: series mostly up to about 77 µM)
How it was run: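 Fluorescence (ex 405 nm; em 460 and 530 nm) was read 2 h after LiveBLAzer FRET substrate at RT. The preceding compound treatment of overnight-plated SBE-bla HEK293T cells lasted 5 h at 37 C.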

[9] = molecular target: Thyrotropin-releasing hormone receptor (Homo sapiens) (UniProt P34981); assay: qHTS assay to identify small molecule antagonists of the thyrotropin-releasing hormone receptor (TRHR) signaling pathway (AID 1346877; active = well fitted inhibition curve with a large enough effect in the repeat runs, not every such curve was filed as active; note: series mostly up to about 51 µM)
Sequence of Thyrotropin-releasing hormone receptor (Homo sapiens) (P34981 whole entry, looked up): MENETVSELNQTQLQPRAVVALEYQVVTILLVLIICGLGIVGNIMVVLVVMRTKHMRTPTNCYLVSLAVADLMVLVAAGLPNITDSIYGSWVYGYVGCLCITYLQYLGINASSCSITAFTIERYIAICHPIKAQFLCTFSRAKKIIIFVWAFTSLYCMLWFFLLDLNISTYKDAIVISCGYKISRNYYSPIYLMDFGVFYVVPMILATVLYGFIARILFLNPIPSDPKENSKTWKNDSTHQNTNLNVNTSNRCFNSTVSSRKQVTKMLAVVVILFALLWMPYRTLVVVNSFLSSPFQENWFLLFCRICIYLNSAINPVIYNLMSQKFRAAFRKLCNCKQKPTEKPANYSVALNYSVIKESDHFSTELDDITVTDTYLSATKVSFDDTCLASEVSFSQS
How it was run: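 TRHR-expressing HEK293 cells loaded with calcium dye for 2 h at 37 C; compounds pre-incubated 5 min at room temperature before TRH challenge at 1 nM final. Intracellular calcium fluorescence read kinetically for 3 min; 15 concentrations in triplicate.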

[10] = molecular target: Thyrotropin-releasing hormone receptor (Homo sapiens) (UniProt P34981); assay: qHTS assay to identify small molecule agonists of the thyrotropin-releasing hormone receptor (TRHR) signaling pathway (AID 1346891; calls by dose curve; note: series mostly up to about 58 µM)
How it was run: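 Agonist-mode intracellular calcium readout: kinetic fluorescence over 3 min at 1 s intervals after compound addition to TRHR-HEK293 cells (18 h seeded, 2 h dye-loaded at 37 C). Fifteen concentrations, triplicates.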

[11] = Human pregnane X receptor (PXR) small molecule agonists, qHTS cell viability counter screen (AID 1346977); note: nearly all actives have a fitted effect of over 50% in size
How it was run: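 Same-well viability read: CellTiter-Fluor added after 23 hr compound exposure, fluorescence measured 1 hr later. Cells were PXR-Luc HepG2 seeded at 2,000/well in 5% charcoal-stripped FBS medium, rested 5 hr before dosing at 37 C.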

[12] = Caspase-3/7 induction in HepG2 cells by small molecules, qHTS assay (AID 1346978); note: nearly all actives have a fitted effect of over 15% in size
How it was run: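 Wild-type HepG2 cells (2,000/well) were settled 5 h at 37 C, 5% CO2, then exposed to compounds in DMSO for 17 h. Caspase-3/7 activity was read by luminescence 30 min after adding Caspase-Glo 3/7 reagent at room temperature.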

[13] = Caspase-3/7 induction in CHO-K1 cells by small molecules, qHTS cell viability counter screen (AID 1346979); note: nearly all actives have a fitted effect of over 35% in size
How it was run: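 Cytotoxicity counter screen: CellTiter-Fluor added to compound-treated wild-type CHO-K1 cells at 16 h (37C, 5% CO2), fluorescence measured 1 h later; same wells as caspase-3/7 measurement.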

[14] = Caspase-3/7 induction in CHO-K1 cells by small molecules, qHTS assay (AID 1346980); note: nearly all actives have a fitted effect of over 15% in size
How it was run: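 Wild-type cells were seeded at 1,500 per well and settled 5 hr at 37 C, 5% CO2, then exposed to DMSO-dissolved compounds for 17 hr. Caspase-Glo 3/7 reagent was added, and luminescence was read after 30min at room temperature.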

[15] = Caspase-3/7 induction in HepG2 cells by small molecules, qHTS cell viability counter screen (AID 1346981); note: series mostly up to about 92 µM; nearly all actives have a fitted effect of over 30% in size
How it was run: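 Wild-type HepG2 cells, 2,000/well, settled 5 hr at 37 C, 5% CO2 before compound addition. Viability read by CellTiter-Fluor fluorescence, reagent added after 16 hr compound exposure, then 1 hr at 37C, in the same wells as the caspase read.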

[16] = molecular target: Nuclear receptor subfamily 1 group I member 2 (Homo sapiens) (UniProt O75469); assay: Human pregnane X receptor (PXR) small molecule agonists, qHTS assay (AID 1346982); note: nearly all actives have a fitted effect of over 35% in size
Sequence of Nuclear receptor subfamily 1 group I member 2 (Homo sapiens) (O75469 whole entry, looked up): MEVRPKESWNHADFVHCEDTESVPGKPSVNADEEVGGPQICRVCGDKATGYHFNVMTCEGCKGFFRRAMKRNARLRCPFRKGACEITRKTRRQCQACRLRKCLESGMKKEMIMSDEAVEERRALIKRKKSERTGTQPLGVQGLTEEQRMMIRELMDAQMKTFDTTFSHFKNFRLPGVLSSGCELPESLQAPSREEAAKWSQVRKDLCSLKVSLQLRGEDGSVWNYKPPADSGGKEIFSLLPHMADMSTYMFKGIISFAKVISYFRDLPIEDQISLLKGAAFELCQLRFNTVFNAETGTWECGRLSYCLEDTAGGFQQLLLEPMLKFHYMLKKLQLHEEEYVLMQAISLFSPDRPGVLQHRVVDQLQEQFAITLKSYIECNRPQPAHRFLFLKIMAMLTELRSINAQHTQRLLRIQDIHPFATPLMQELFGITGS
How it was run: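 PXR-Luc HepG2 reporter cells (CYP3A4-driven luciferase) in 5% charcoal-stripped FBS medium, plated 5 h before compound addition, then treated 24 h at 37C. Luciferase read by ONE-Glo luminescence after 30 min at room temperature.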

[17] = molecular target: Nuclear receptor subfamily 1 group I member 2 (Rattus norvegicus) (UniProt Q9R1A7); assay: Rat pregnane X receptor (rPXR) activation by small molecules, qHTS assay (AID 1346983); details: rPXR luciferase reporter cells, One-Glo luminescence, 24 h; hits give high values; note: nearly all actives have a fitted effect of over 20% in size
Sequence of Nuclear receptor subfamily 1 group I member 2 (Rattus norvegicus) (Q9R1A7 whole entry, looked up): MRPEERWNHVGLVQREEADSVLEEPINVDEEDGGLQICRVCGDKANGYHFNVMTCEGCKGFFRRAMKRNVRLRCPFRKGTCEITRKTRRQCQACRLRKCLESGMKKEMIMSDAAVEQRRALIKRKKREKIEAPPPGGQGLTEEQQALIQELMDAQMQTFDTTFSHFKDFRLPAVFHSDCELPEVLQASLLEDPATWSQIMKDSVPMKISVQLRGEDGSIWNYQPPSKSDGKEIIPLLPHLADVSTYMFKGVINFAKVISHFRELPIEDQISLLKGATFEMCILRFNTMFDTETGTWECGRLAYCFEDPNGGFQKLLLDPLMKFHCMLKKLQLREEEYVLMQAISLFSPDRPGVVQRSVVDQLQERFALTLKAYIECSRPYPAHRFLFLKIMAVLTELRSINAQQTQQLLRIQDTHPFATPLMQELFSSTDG
How it was run: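 Cell-based rPXR luciferase reporter assay, 2,000 cells per well, rested 5hr at 37 C before compound addition in DMSO, then 24 hr at 37 C. One-Glo reagent was added and luminescence read after 30 min at room temperature.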

[18] = molecular target: Nuclear receptor subfamily 1 group I member 2 (Homo sapiens) (UniProt O75469); assay: CYP3A4 induction through human pregnane X receptor (PXR) by small molecules, qHTS assay (AID 1346984); note: nearly all actives have a fitted effect of over 40% in size
How it was run: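 DPX-2 HepG2 cells carrying a PXR response element and CYP3A4-promoter luciferase construct, treated with compounds 24 hr at 37C. Then P450-Glo CYP3A4 Luciferin-IPA substrate (3uM final) for 3 hr at 37C, One-Glo added, luminescence read.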

[19] = molecular target: Nuclear receptor subfamily 1 group I member 2 (Homo sapiens) (UniProt O75469); assay: Human pregnane X receptor (PXR) activation by small molecules, qHTS assay (AID 1346985); note: nearly all actives have a fitted effect of over 40% in size
How it was run: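 DPX-2 cells (HepG2 co-transfected with a PXR response element and a CYP3A4-promoter luciferase construct) were seeded at 2,000 per well, rested 5 hr at 37C, then exposed to DMSO-dissolved compounds for 24 hr. Activation was read as luciferase luminescence.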

[20] = qHTS assay to identify small molecule agonists of the progesterone receptor (PR) signaling pathway - cell viability counter screen (AID 1346799; calls by dose curve; note: nearly all actives have a fitted effect of over 45% in size)
How it was run: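 Cytotoxicity measured by CellTiter-Glo luminescence (30 min, RT) in the same wells as the PR beta-lactamase agonist read. Those HEK293T cells had 16 h compound treatment at 37 C in 2% charcoal-stripped FBS medium.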
% is set by controls: 0 for no effect and ±100 for the full control effect.

CC1(C)S[C@@H]2[C@H](N=CN3CCCCCC3)C(=O)N2[C@H]1C(=O)O
inactive: outcome [1] | Potency [2] | Potency [3] | Potency [4] | Potency [5] | outcome [6] | outcome [7] | outcome [8] | outcome [9] | outcome [10] | Potency [11] | Potency [12] | Potency [13] | outcome [14] | Potency [15] | Potency [16] | max activation [17] -0.392% | Potency [18] | Potency [19]

CCCCNC1CC(C)(C)NC(C)(C)C1
inactive: outcome [1] | Potency [2] | Potency [3] | Potency [4] | Potency [5] | Potency [20] | outcome [6] | outcome [9] | outcome [10] | Potency [11] | Potency [12] | Potency [13] | outcome [14] | Potency [15] | Potency [16]

CCCCCCCCSCC
inactive: outcome [1] | Potency [2] | Potency [3] | Potency [4] | Potency [5] | Potency [20] | outcome [6] | outcome [8] | outcome [9] | outcome [10] | Potency [11] | Potency [12] | Potency [13] | outcome [14] | Potency [16]

CO[C@@H]1[C@@H](OC(N)=O)[C@@H](O)[C@H](Oc2ccc3c(O)c(NC(=O)c4ccc(O)c(CC=C(C)C)c4)c(=O)oc3c2C)OC1(C)C
inactive: outcome [1] | Potency [2] | Potency [3] | Potency [4] | Potency [5] | outcome [6] | outcome [7] | outcome [8] | outcome [9] | outcome [10] | Potency [11] | Potency [12] | Potency [13] | outcome [14] | Potency [16] | max activation [17] -3.79% | Potency [18] | Potency [19]

O=C(O)Cc1cn(-c2ccccc2)nc1-c1ccc(Cl)cc1
inactive: outcome [1] | Potency [2] | Potency [3] | Potency [4] | Potency [5] | Potency [20] | outcome [6] | outcome [7] | outcome [9] | outcome [10] | Potency [11] | Potency [12] | outcome [14] | Potency [15] | Potency [16] | max activation [17] -1.93% | Potency [18] | Potency [19]

Cc1c(I)c(=O)n(-c2ccccc2)n1C
inactive: outcome [1] | Potency [2] | Potency [3] | Potency [4] | Potency [5] | Potency [20] | outcome [6] | outcome [8] | outcome [9] | outcome [10] | Potency [11] | Potency [12] | Potency [13] | outcome [14] | Potency [15] | Potency [16] | max activation [17] -0.919% | Potency [19]

CC(S)C(=O)NCC(=O)O (configuration not stated)
inactive: outcome [1] | Potency [2] | Potency [3] | Potency [4] | Potency [5] | outcome [6] | outcome [7] | outcome [8] | outcome [9] | outcome [10] | Potency [11] | Potency [12] | Potency [13] | outcome [14] | Potency [15] | Potency [16] | max activation [17] -1.79% | Potency [18] | Potency [19]

Reference: PubChem BioAssay (Tox21)
